# Experimental data from ChEMBL document CHEMBL4513216, “Probing the Open Global Health Chemical Diversity Library for Multistage-Active Starting Points for Next-Generation Antimalarials” (ACS Infect Dis, 2020).
# About 8,600 (12%) of roughly 69,000 compounds showed an effect of 50% or more. For the sample, strong results were picked, then their nearest neighbours and some compounds at random.
# System: Plasmodium berghei
# Test: Screen against P. berghei liver stage (PbLuc), transformed with Luciferase, at 10uM
# Assay type: functional, HepG2
# Conditions: tested at 10 uM
row,SMILES,INHIBITION [%]
1,Cc1cc(C(=O)N2CCCN(Cc3cnn(C)c3)CC2)no1,27.335
2,O=C(NCc1nnc2n1CCC2)N1CCC2(CCCCC2)CC1,75.7
3,CC(C)NC(=O)[C@@H]1C[C@@H]2CCN(Cc3ccoc3)C[C@H]2O1,53.9
4,CN(C)CCN(C)C(=O)c1cn(CC2CCCCC2)nn1,-9.54
5,COCc1nc(C(=O)N2CCCC(n3nc(C)nc3C)C2)cs1 (stereo unspecified),26.4
6,Cc1ccc(N(C)S(=O)(=O)c2cc(C(=O)O)cs2)c(C)c1,-42.1
7,FC(F)CN1CCC(NCc2ccc(-n3cccn3)nc2)CC1,48.2
8,O=C(CCc1nnc2ccccn2c1=O)NCc1cccnc1,37.3
9,O=C(CC1CC1)N[C@@H]1CN(Cc2ccc(F)cc2)C[C@@H]2CCCO[C@@H]21,-6.23
10,CCOc1ncnc2c1CCN(C(=O)c1cnccn1)CC2,-103
11,CN1C[C@H](COCC2CC2)[C@H]2CCN(Cc3ccco3)CC[C@H]2C1=O,33.4
12,Cc1ccc(Cl)cc1N1CCC(CNC(=O)Cn2cccn2)C1 (stereo unspecified),10.083
13,CCNC(=O)c1ccc(NC2CCOC3(CCCC3)C2)nn1 (stereo unspecified),24.6
14,Cc1cc(Oc2ccc(NC(=O)C3CC3)cc2)cc(C2CCNCC2)n1,10.535
15,Cc1noc([C@@H]2C[C@H]3OCC[C@H]3N(C(C)C)C2)n1,-18.2
16,FC(F)CNc1cnc(C2CCCN2)cn1 (stereo unspecified),5.15

row,SMILES,INHIBITION [%]
1,C[C@H]1CN(c2ccccn2)C[C@@]12CCN(c1cccnc1)C2=O,8.66
2,Cn1cc(CN2CCCC(c3nccnc3-c3cccc(F)c3)C2)cn1 (stereo unspecified),9.05
3,Cc1ccc(C(=O)N2CCC3(CCN(Cc4ccccn4)C3=O)C2)cn1 (stereo unspecified),22.5
4,CN1CCn2c(-c3cnn(C)c3)cnc2C12CCN(CC1CC1)CC2,0.804
5,CC(C)Cc1cc(C(=O)N2CCC[C@H]2C(=O)N2CCOCC2)on1,68
6,CC(O)C1CCN(C(=O)CCOc2ccccc2F)CC1 (stereo unspecified),-17.8
7,COCCN1CCC2(CCCN(Cc3ccoc3)C2)C1=O (stereo unspecified),8.74
8,c1ccc(COCC2CN(Cc3ccsc3)Cc3nccn3C2)nc1 (stereo unspecified),76.5
9,CC(C)c1nc(CN(C)C2CCN(CCS(C)(=O)=O)C2)no1 (stereo unspecified),33.7
10,CN1CCN(c2cc(NC(=O)Cn3ccc4ccccc43)ncn2)CC1,60.1
11,Cc1cc(C(=O)N2CCOC(c3ccc(Cl)c(Cl)c3)C2)[nH]n1 (stereo unspecified),81
12,Cc1nn(C)c2c(NCCCn3cccn3)nc(C3CC3)nc12,42.4
13,O=C(Cc1ccccn1)N1C[C@H](OCc2cccnc2)[C@H]2COC[C@H]21,-31
14,CCc1cccc(OCC(=O)NC(C)c2nnc3n2CCC3)c1 (stereo unspecified),-27.8
15,Cn1cccc1C(=O)N1CCCCC12CC(=O)N(c1cccnc1)C2 (stereo unspecified),-80.2
